Only some compounds are listed: those with a hit (about 2.5% of all), similar ones and a draw of the others.
Mcl-1 Bim block – disrupts Bim peptide binding to human Mcl-1 | AID 1009 | Bead-based flow cytometry, Bim peptide-Mcl-1 binding | inhibition, % at 10 µM | 0.1% of 190,000 active; in the data active means inhibition above about 40%;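 further: 0% = no compound tracer wells and 100% = peptide blocker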
Mcl1-Noxa inh – Mcl-1/Noxa interaction inhibition | inhibition, % at 21.7 µM | 1.5% of 220,000 active | TR-FRET Mcl-1/Noxa peptide binding, 2 h | Q07820;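 active means compounds that cut the protein-peptide binding signal by more than 50% relative to plate controls in a single-dose test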;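 further: His-tagged Mcl-1 with rhodamine Noxa BH3 peptide and terbium anti-His antibody; 0% = Mcl-1 plus Noxa peptide wells and 100% = peptide-only wells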
14-3-3 Bad PPI – disrupts binding of bovine 14-3-3 zeta to phospho-Bad peptide; P63103; TR-FRET 14-3-3zeta/Dy647-pBad peptide displacement, 1 h; inhibition, % at 21.7 µM; 0.71% of 220,000 active; AID 781;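 active means inhibition above about 70%, limit read from the data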;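 further: 0% = full 14-3-3 plus peptide FRET controls and 100% = background without 14-3-3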
Target sequence (P63103 whole entry, looked up): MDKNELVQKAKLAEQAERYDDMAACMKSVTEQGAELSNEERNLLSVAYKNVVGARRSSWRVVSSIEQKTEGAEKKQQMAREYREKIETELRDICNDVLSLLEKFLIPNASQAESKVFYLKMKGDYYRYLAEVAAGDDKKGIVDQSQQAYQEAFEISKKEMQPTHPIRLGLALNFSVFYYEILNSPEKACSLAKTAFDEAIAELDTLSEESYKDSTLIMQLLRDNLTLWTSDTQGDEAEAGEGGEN
Mcl1 Bid PPI – Mcl-1/Bid interaction inhibition. Q07820. 0.97% of 220,000 active. inhibition, % at 21.7 µM. TR-FRET Mcl-1/Bid-Dy647 peptide binding, 1536-well. AID 1021;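 active means compounds that cut the binding signal by more than half at the single screening dose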;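 further: His-tagged Mcl-1 with europium anti-His antibody binding Bid BH3 peptide; 0% = Mcl-1 plus peptide wells and 100% = peptide-only wells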
MCL1 BIM primary – inhibitors of human MCL1 binding to BIM-BH3 peptide; Q07820; GST-MCL1 / FITC-Bim-BH3 fluorescence polarization; inhibition, % at 10.9 µM; 0.68% of 320,000 active; AID 2057;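 active means inhibition above the mean inhibition of all tested compounds plus 3 SD, set per campaign, cut at about 40% in these data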;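 further: 0% = DMSO wells and 100% = unlabeled Bim-BH3 peptide control; higher means more loss of mP so more displacement of Bim peptide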
An asterisk follows results filed as active; · = no result given.

SMILES	Mcl-1 Bim block	Mcl1-Noxa inh	14-3-3 Bad PPI	Mcl1 Bid PPI	MCL1 BIM primary
Cc1ccc(N2C(=O)/C(=C/c3ccc(CN(CCC#N)S(C)(=O)=O)o3)C(=O)NC2=S)cc1	0	69*	8	-9	35
Cc1ccc(N2C(=O)/C(=C/N3CCN(C(=O)c4ccco4)CC3)C(=O)NC2=S)cc1C	0	8	10	-41	-1
CC(=O)N1CN2CN(C(C)=O)CC(C(=O)c3ccccc3)(C2)C1	-2	-16	3	1	-5
COc1cc2c(cc1O)C[C@H]1NCCc3cc4c(c-2c31)OCO4	6	79*	0	-28	24
C=CCSc1nc2c(c(-c3ccsc3)c1C#N)CN(C)CC2	·	31	46	-33	25
CC(C)C1(C)N=C(c2ncccc2C(=O)O)NC1=O (stereo not given)	-1	2	14	85*	7
CC(=O)c1ccc(OC(NC(=O)c2ccco2)C(Cl)(Cl)Cl)cc1 (stereo not given)	-2	-16	2	-14	4
CN1CCC(N(C)c2nc(-c3ccccc3)nc3ccccc23)CC1	0	52*	-2	5	2
CCC(C)N1CCN(C(=O)Cc2ccccc2)CC1 (stereo not given)	0	21	80*	29	4
COc1ccc(CCNCc2ccccn2)cc1OC	-2	7	75*	14	-4
CCCC(=O)NC(Oc1ccc(OC)cc1)C(Cl)(Cl)Cl (stereo not given)	6	13	-11	-28	8
Cc1ccc2c(c1)C1CN(C)CCC1N2C(=S)Nc1cccnc1 (stereo not given)	1	1	-11	-15	5
CNCC(C)c1ccccc1 (stereo not given)	3	-9	6	-5	8
CCOc1cc(C2NCc3ccccc3-n3cccc32)ccc1OC (stereo not given)	·	·	·	·	-4
CN(C)c1ccc(CN2CC=C(c3ccc(F)cc3)CC2)cc1	1	33	73*	-120	-4
C=C(C=O)CC1CC(O)[C@]2(C)OC3CC4OC5C[C@]6(C)O[C@]7(C)CCC8OC9C[C@]%10(C)OC%11C(C)=CC(=O)OC%11CC%10OC9C[C@@H](C)C8OC7CC6O[C@]5(C)CC5OC5C4OC3CC2O1 (stereo not given in full)	-3	10	7	78*	15
O=c1cccc2n1CC1CC2CN(Cc2c(F)cccc2Cl)C1 (stereo not given)	-3	20	77*	3	-1
COc1cccc(N2C(=O)NC(=O)/C(=C/c3ccc([N+](=O)[O-])s3)C2=O)c1	·	61*	7	-59	28
COc1ccc(N2C(=O)NC(=O)/C(=C/c3ccc([N+](=O)[O-])s3)C2=O)cc1	·	51*	2	-11	33
COc1cc(C)c(CN2CC=C(c3ccc(F)cc3)CC2)cc1C	·	·	·	·	2
Clc1ccc(N2CCN(Cc3ccccc3Cl)CC2)cc1	-3	0	68	25	-8
Cc1cccc(N2C(=O)/C(=C/N3CCN(C(=O)c4ccco4)CC3)C(=O)NC2=S)c1	-5	62*	18	-27	-16
CCOC(=O)c1nc2ccccc2c(=O)n1-c1cccc(C)c1	3	17	6	-1	1
O=c1c2ccccc2nc(-c2ccco2)n1-c1ccccn1	-4	1	-6	-31	2
COc1ccc(N2C(=O)/C(=C/c3ccc(N(C)C)o3)C(=O)NC2=S)cc1	·	·	·	·	-158
CCN1C(=O)C(=C/C=C/c2ccco2)C(=O)N(CC)C1=S	-11	73*	6	47	-31
Cc1ccc2c(c1N)C(=O)c1ccccc1C2=O	·	·	·	·	42*
CCC(=O)N1CCN(CCN=Cc2c(O)n(C)c(=O)n(C)c2=O)CC1	0	4	-2	-21	0
CCN1CCN(Cc2ccc(OC(F)(F)F)cc2)CC1	0	19	85*	-7	3

Compound activity from PubChem.
